Reference: the supplement of paper PMC9950053
Structures can show the parent of a compound that is named as a salt.

system: Danio rerio larvae (5 dpf); test: startle (activity period 16 minus period 15, 20-s interval sound) minus DMSO control (percentage points); higher = stronger startle response than DMSO larvae; details: 10 µM; exposure time: 3 h pre-incubation + 3 h imaging
Protocol: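 Wild-type 5 dpf zebrafish larvae (n=48 per drug, 96-well plates, 28.5 °C) were exposed to Tocris FDA-approved library compounds at 10 µM (0.1% DMSO) for 3 h before and 3 h during imaging. Images were taken every 6 s during visual (moving coloured lines) and acoustic stimuli, and larvae were tracked with the DeepLabCut-based Z-LaP Tracker. Each behavioural measure is the treated-group mean minus the DMSO vehicle control mean (n=844), in percentage points. This mapping covers compounds with 4-character plate codes.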

| Structure (SMILES) | startle |
| --- | --- |
| Cc1ccsc1C(=CCCN1CCC[C@@H](C(=O)O)C1)c1sccc1C [Tiagabine hydrochloride] | 7.31 |
| CC(=O)O[C@H]1C(=O)[C@@]2(C)[C@H]([C@H](OC(=O)c3ccccc3)[C@]3(O)C[C@H](OC(=O)[C@H](O)[C@@H](NC(=O)c4ccccc4)c4ccccc4)C(C)=C1C3(C)C)[C@]1(OC(C)=O)CO[C@@H]1C[C@@H]2O [Taxol] | 1.37 |
| CCCN(CCc1cccs1)[C@H]1CCc2c(O)cccc2C1 [Rotigotine hydrochloride] | -5.79 |
| C=CC(=O)N1CCC[C@@H](n2nc(-c3ccc(Oc4ccccc4)cc3)c3c(N)ncnc32)C1 [Ibrutinib] | 4.43 |
| CCN(CC)CCNC(=O)c1c(C)[nH]c(/C=C2\C(=O)Nc3ccc(F)cc32)c1C [Sunitinib malate] | -2.14 |
| CCCCCOC(=O)Nc1nc(=O)n([C@@H]2O[C@H](C)[C@@H](O)[C@H]2O)cc1F [Capecitabine] | 1.06 |
| CCC(C)(C)C(=O)O[C@H]1C[C@@H](C)C=C2C=C[C@H](C)[C@H](CC[C@@H]3C[C@@H](O)CC(=O)O3)[C@H]21 [Simvastatin] | 3.93 |
| Cc1nnc(C(C)C)n1C1C[C@H]2CC[C@@H](C1)N2CC[C@H](NC(=O)C1CCC(F)(F)CC1)c1ccccc1 (stereo in doubt) [Maraviroc] | -4.84 |
| O=c1[nH]c(=O)n([C@H]2C[C@H](O)[C@@H](CO)O2)cc1C(F)(F)F [Trifluorothymidine] | 1.59 |
| CC#C[C@]1(O)CC[C@H]2[C@@H]3CCC4=CC(=O)CCC4=C3[C@@H](c3ccc(N(C)C)cc3)C[C@@]21C [Mifepristone] | 0.533 |
| Cc1cn([C@H]2C=C[C@@H](CO)O2)c(=O)[nH]c1=O [Stavudine] | 0.235 |
| CCc1c2c(nc3ccc(OC(=O)N4CCC(N5CCCCC5)CC4)cc13)-c1cc3c(c(=O)n1C2)COC(=O)[C@]3(O)CC | 0.964 |
| Cc1c(-c2ccc(O)cc2)n(Cc2ccc(OCCN3CCCCCC3)cc2)c2ccc(O)cc12 [Bazedoxifene acetate] | -3.07 |
| CC(c1cc2ccccc2s1)N(O)C(N)=O (stereo not given) [Zileuton] | -0.862 |
| CCCc1nc2c(C)cc(-c3nc4ccccc4n3C)cc2n1Cc1ccc(-c2ccccc2C(=O)O)cc1 [Telmisartan] | 2.86 |
| COc1cc2ncnc(Nc3ccc(F)c(Cl)c3)c2cc1OCCCN1CCOCC1 [Iressa] | -1.42 |
| CN1CC2c3ccccc3Oc3ccc(Cl)cc3C2C1 (stereo not given) [Asenapine maleate] | -6.16 |
| CC(C)[C@H]1CC[C@H](C(=O)N[C@H](Cc2ccccc2)C(=O)O)CC1 [Nateglinide] | 3.17 |
| CN(C)CCc1c[nH]c2ccc(Cn3cncn3)cc12 [Rizatriptan benzoate] | 4.04 |
| CCCCNc1cc(C(=O)O)cc(S(N)(=O)=O)c1Oc1ccccc1 [Bumetanide] | 3.28 |

| Structure (SMILES) | startle |
| --- | --- |
| CN1CCC[C@@H]1CCO[C@](C)(c1ccccc1)c1ccc(Cl)cc1 [Clemastine fumarate] | -7.64 |
| CC(C)(C#N)c1cc(Cn2cncn2)cc(C(C)(C)C#N)c1 [Anastrozole] | -0.0231 |
| Clc1ccccc1C(c1ccccc1)(c1ccccc1)n1ccnc1 [Clotrimazole] | 4.43 |
| Cc1cccc(C)c1OCC(C)N (stereo not given) [Mexiletine hydrochloride] | 0.959 |
| CCOc1nc2cccc(C(=O)O)c2n1Cc1ccc(-c2ccccc2-c2nnn[nH]2)cc1 [Candesartan] | 11.2 |
| NS(=O)(=O)Cc1noc2ccccc12 [Zonisamide] | 5.14 |
| CNC(=O)c1ccccc1Sc1ccc2c(/C=C/c3ccccn3)n[nH]c2c1 [Axitinib] | -7.2 |
| COc1c(C)c2c(c(O)c1C/C=C(\C)CCC(=O)OCCN1CCOCC1)C(=O)OC2 [Mycophenolate mofetil] | 3.22 |
| CC(C)CN(C[C@@H](O)[C@H](Cc1ccccc1)NC(=O)O[C@H]1CO[C@H]2OCC[C@H]21)S(=O)(=O)c1ccc(N)cc1 [Darunavir] | -0.93 |
| O=C(O[C@@H]1C[C@@H]2C[C@H]3C[C@H](C1)N2CC3=O)c1c[nH]c2ccccc12 [Dolasetron mesylate] | 0.504 |
| CCOC(=O)C1=C(C)NC(C)=C(C(=O)OC)C1c1cccc(Cl)c1Cl (stereo not given) [Felodipine] | 7.93 |
| CCCCC1=NC2(CCCC2)C(=O)N1Cc1ccc(-c2ccccc2-c2nnn[nH]2)cc1 [Irbesartan] | 3.4 |
| OCCOCCN1CCN(C2=Nc3ccccc3Sc3ccccc32)CC1 [Quetiapine hemifumarate] | -0.888 |
| CC(C)(C)NC(=O)[C@@H]1C[C@@H]2CCCC[C@@H]2CN1C[C@@H](O)[C@H](Cc1ccccc1)NC(=O)[C@H](CC(N)=O)NC(=O)c1ccc2ccccc2n1 [Saquinavir mesylate] | 0.811 |
| Cc1ccccc1C(=O)Nc1ccc(C(=O)N2CCCC(O)c3cc(Cl)ccc32)c(C)c1 (stereo not given) [Tolvaptan] | 4.33 |
| Cc1nc(Nc2ncc(C(=O)Nc3c(C)cccc3Cl)s2)cc(N2CCN(CCO)CC2)n1 [Dasatinib] | -0.00442 |
| CCN(Cc1ccncc1)C(=O)C(CO)c1ccccc1 (stereo not given) [Tropicamide] | -6.79 |
| CN1CC[C@@H](NC(=O)Nc2ccc(C#N)cc2)C[C@@H]1c1nc2ccccc2[nH]1 | -4.15 |
| Nc1nc(NC2CC2)c2ncn([C@H]3C=C[C@@H](CO)C3)c2n1 [Abacavir hemisulfate] | 6.4 |
| Cc1nc(-c2ccc(OCC(C)C)c(C#N)c2)sc1C(=O)O [Febuxostat] | 3.79 |
